Screens (PubChem)
Hits are enriched below; roughly 2.4% of the tested compounds scored in any of these assays.
TDP1 inh – blocks human tyrosyl-DNA phosphodiesterase 1. Potency, µM (doses to about 130 µM), inactives show at the highest dose activity change, negative = inhibition, most hits filed as inhibitors. Q9NUW8. 350,000 tested, 0.28% active. recombinant TDP1, AlphaScreen DNA substrate cleavage; further: potency means the concentration at half of the fitted maximal effect; on the % scale 0 is the no-effect control and ±100 the full control effect; nearly all actives have a fitted effect of over 40% in size
Target sequence (Q9NUW8 whole entry, looked up): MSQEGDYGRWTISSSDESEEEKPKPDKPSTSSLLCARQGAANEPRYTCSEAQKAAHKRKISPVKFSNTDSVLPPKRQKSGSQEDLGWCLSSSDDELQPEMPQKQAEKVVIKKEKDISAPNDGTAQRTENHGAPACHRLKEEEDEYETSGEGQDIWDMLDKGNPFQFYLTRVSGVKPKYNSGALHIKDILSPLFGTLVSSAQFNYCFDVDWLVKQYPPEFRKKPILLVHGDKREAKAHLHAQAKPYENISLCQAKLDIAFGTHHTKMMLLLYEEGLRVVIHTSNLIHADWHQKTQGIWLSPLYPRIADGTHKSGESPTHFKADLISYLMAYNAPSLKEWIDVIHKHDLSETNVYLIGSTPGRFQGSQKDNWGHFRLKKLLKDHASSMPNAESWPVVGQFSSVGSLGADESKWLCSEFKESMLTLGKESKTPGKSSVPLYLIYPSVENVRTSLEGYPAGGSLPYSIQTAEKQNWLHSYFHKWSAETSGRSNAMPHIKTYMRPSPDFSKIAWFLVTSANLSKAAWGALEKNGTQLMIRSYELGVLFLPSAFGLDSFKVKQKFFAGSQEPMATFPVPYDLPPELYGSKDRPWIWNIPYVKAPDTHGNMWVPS
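Tdp1 1 nM final; 15 min RT w/ cpd; substrate 15 nM, 5 min; beads 10 ug/ml, 10 min; AlphaScreen read. Neg ctrl: no enzyme.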
Pol eta inh-1 – blocks human DNA polymerase eta activity | Q9Y253 | recombinant Pol eta, fluorescent DNA replication assay | Potency, µM (doses to about 114 µM), for the others: at the highest dose activity change, negative = inhibition, hits mostly inhibitors | 390,000 tested, 1.2% active; further: potency means the concentration at half of the fitted maximal effect; on the % scale 0 is the no-effect control and ±100 the full control effect
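Fluorescent replication assay: 50 nM final substrate added after a 15 min room-temperature compound preincubation with 10 nM enzyme. Signal taken at 0 min and again at 10 min.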
POLI inh – DNA polymerase iota (human) inhibition. Q9UNA4. Pol iota fluorescent replication assay, 10 min. Potency, µM (top dose mostly 115 µM), for the others: at the highest dose activity, negative = inhibition, most hits filed as inhibitors. 390,000 tested, 1% active; further: potency means the concentration at half of the fitted maximal effect
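Fluorescent replication assay read twice, at 0 min and 10 min after adding 50 nM (final) substrate. Enzyme (10 nM) and compounds were first incubated 15 min at room temperature; enzyme-free buffer wells were negative controls.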
Pol kappa inh-1 – inhibitors of human DNA polymerase kappa; Q9UBT6; purified Pol kappa, fluorescent DNA synthesis assay, 10 min; Potency, µM (series often up to 107 µM), for the others: top-dose activity, negative = inhibition, usual class: inhibitors; 400,000 tested, 0.53% active; AID 588579; further: potency means the concentration at half of the fitted maximal effect; on the % scale 0 is the no-effect control and ±100 the full control effect
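10 nM Pol kappa preincubated 15 min at room temperature with compounds, then reaction started with substrate at 50 nM final. Fluorescence read kinetically at 0 and 10 min; buffer-only wells served as negative control.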
Pol beta inh – blocks human DNA polymerase beta activity | Pol beta primer extension/strand displacement, fluorescence kinetic | Potency, µM (series often up to 114 µM), for inactives: at the top dose activity change, negative = inhibition, hits mostly inhibitors | P06746 | 340,000 tested, 1.3% active; further: potency means the concentration at half of the fitted maximal effect; on the % scale 0 is the no-effect control and ±100 the full control effect
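Reaction started by 50 nM substrate onto compound-treated Pol beta (10 nM, 15 min preincubation, room temperature); plates read at 0 min and 10 min. Normalized concentration-effect data fitted by four-parameter Hill equation.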
GALK inh confirm – galactokinase (human) inhibition, confirmation; purified GALK, Kinase-Glo ATP depletion luminescence; 150 tested, 70% active; Potency, µM (highest dose often 115 µM), inactives show at the top dose activity, negative = inhibition, actives largely listed as inhibitors; shares compounds with Pol eta inh-1
GALK redox cs – redox cycling activity in phenol red-HRP assay; 150 tested, 40% active; Phenol red-HRP H2O2 redox cycling, absorbance 600 nm; shares compounds with Pol eta inh-1; Potency, µM (titrated, usually from 115 µM), inactives show top-dose activity change, negative = H2O2 signal, most hits filed as inhibitors
HEK293 viability – reduces HEK-293 cell viability in GALK counter-screen; shares compounds with Pol eta inh-1; AID 2547; HEK-293 viability, ATP luminescence (CellTiter-Glo), 24/48 h; Potency, µM (top dose mostly 46.1 µM), for the others: at the highest dose activity change, negative = cytotoxicity, most hits filed as inhibitors; 170 tested, 10% active; further: potency means the concentration at half of the fitted maximal effect; on the % scale 0 is the no-effect control and ±100 the full control effect
Pol kappa inh-2 – confirmation of human DNA polymerase kappa inhibitors; shares compounds with Pol eta inh-1; purified Pol-kappa, fluorescent strand-displacement substrate; Potency, µM, most hits filed as inhibitors; 920 tested, 76% active; AID 720501; further: potency means the concentration at half of the fitted maximal effect
Pol eta inh-2 – confirmation of human DNA polymerase eta inhibitors | shares compounds with Pol eta inh-1 | Pol eta primer extension, TAMRA/BHQ fluorescence, 10 min | Potency, µM, usual class: inhibitors | 2,600 tested, 64% active; further: potency means the concentration at half of the fitted maximal effect
* hit, by the source's call; ? = inconclusive; . = no result given; [ ] = remark or other dose. The call rests on the fitted dose curve; in most records, active means well fitted curve in the direction sought with a large enough effect; inconclusive means small, poorly fitted or top-dose-only effect, or another doubt; inactive means no such curve, though single readings can be large; an effect the other way counts as inactive or inconclusive.

SMILES	TDP1 inh	Pol eta inh-1	POLI inh	Pol kappa inh-1	Pol beta inh	Pol eta inh-2	others
COc1ccccc1/C=C/C=C1N=C(/C=C/c2ccc(Cl)cc2)OC/1=O	-3%	-24%	11%	-15%	?	.
CCc1cc2c(s1)c1cnn(Cc3ccccc3F)c(=O)c1n2C	-1%	.	.	.	.	.
Cc1ccc(S(=O)(=O)NN2C(=O)/C(=C/c3cccs3)SC2=S)cc1	5%	-3%	-10%	-12%	0%	.
COc1ccc(C(=O)Nc2ccc(-c3nnc4n3CCCCC4)cc2)cc1OC	9%	3%	?	?	32µM*	.	Pol kappa inh-2=17*
Cc1c(CCC(=O)O)c(=O)oc2c(C)c3occ(-c4ccc(Cl)cc4)c3cc12	.	22µM*	13µM*	89µM*	22µM*	?
CCOC(=O)c1cc2c(=O)n3ccccc3nc2n(CC2CCCO2)c1=NC(=O)c1cc(C)cc(C)c1 (stereo not drawn)	3%	-17%	-6%	-8%	2%	.
Cc1cc(C(F)(F)F)c(C#N)c(SCC(=O)Nc2nc3cc(Br)ccc3s2)n1	-3%	-15%	19%	-19%	?	.
Cc1ccc(NC(=O)c2cccc(C(=O)Nc3ccc(C)cc3C(=O)O)c2)c(C(=O)O)c1	.	?	-20%	-37%	-12%	?	Pol kappa inh-2=15*
CN1C(=O)c2ccccc2NC(=O)[C@]12O[C@@H]2c1cccc(O)c1	.	11µM*	?	40µM*	45µM*	38*
COc1cc(/C=C2\C(=N)N3N=C(S(C)(=O)=O)SC3=NC2=O)cc(OC)c1OCCOc1ccccc1C	.	25µM*	?	-9%	?	?	Pol kappa inh-2=?
Cc1ccc(NC(=O)CSc2nc3ccc(NC(=O)c4cccc(Cl)c4)cc3s2)c(C)c1	2%	-15%	23%	4%	8%	.
Cc1cc(/C=C2\SC(=S)NC2=O)c(C)n1-c1ccc(O)cc1	7%	50µM*	?	?	50µM*	.	Pol kappa inh-2=?
COc1ccc(Sc2ccc(/C=C3\C(=O)NN(c4ccccc4)C3=O)o2)cc1	8%	25µM*	18µM*	?	45µM*	?
O=C(O)/C=C/c1ccc(S(=O)(=O)Nc2ccc(C(=O)NCC(=O)O)cc2)cc1	-5%	18µM*	?	?	-16%	?
CC(=O)NC1=C(NC2CCS(=O)(=O)C2)C(=O)c2ccccc2C1=O (stereo not drawn)	-6%	-6%	21%	4%	0%	.
CC(=O)Nc1cccc(NC(=O)CSc2ccc(-c3cccnc3)nn2)c1	8%	?	14µM*	89µM*	2.8µM*	.	Pol kappa inh-2=17*
O=C(O)CN1C(=O)/C(=C\c2cc(Br)ccc2OCc2ccccc2F)SC1=S	.	?	-25%	-14%	?	?
O=C(c1coc(=O)c(Br)c1)N1CCCc2ccccc21	.	11µM*	16µM*	32µM*	25µM*	38*	Pol kappa inh-2=42*
Clc1ccccc1CNc1ncnc2c1c(-c1ccccc1)cn2-c1ccccc1	3%	-12%	30%	-8%[60.1 µM]	2%	.
Fc1ccc(-c2cc(-c3ccc(F)cc3)c3c(n2)-c2cc(F)ccc2OC3)cc1	2%	-12%	-13%	-13%	2%	.
O=C(O)C1CC=CCC1C(=O)N1CCc2ccccc21 (stereo not drawn)	22µM*	?	0%	?	20µM*	?
Cc1ccc(NC(=O)c2ccc3c(c2)NC(=O)c2ccccc2S3)cc1	-2%	-19%	-17%	1%	12%	.
CCOc1ccc(-c2cc(C(=O)NCc3ccccc3)c3c(-c4ccc(CC)cc4)[nH]nc3n2)cc1	-5%	-18%	19%	0%	9%	.
CC(=O)Nc1ccc2nc3c(=O)n(C)c(=O)n(C)c3nc2c1	.	35µM*	10µM*	?	?	85*
Cc1c(C(=O)O)sc2nc(CSc3nnc(-c4ccc(F)cc4)n3C)[nH]c(=O)c12	-5%	35µM*	?	-30%	1%	?
SMILES	TDP1 inh	Pol eta inh-1	POLI inh	Pol kappa inh-1	Pol beta inh	Pol eta inh-2	others
N#Cc1c(N)n(-c2ccccc2N)c2nc3ccccc3nc12	4%	?	20%	-4%	2%	.
O=C1N=C(N2C=CC(=C3C=CNC=C3)C=C2)/C(=C/N=NC(=O)c2ccccc2O)S1	9%	18µM*	32µM*	?	14µM*	76*
Cc1ccc(NC(=O)N/C=C/c2ccco2)cc1C	0%	28µM*	40µM*	79µM*	25µM*	?
CCOc1ccc(CCNC(=O)c2cn(C)c3ccc(S(=O)(=O)N4CCCCCC4)cc3c2=O)cc1OCC	2%	-18%	10%	0%	24%	.
COCCCNC(=O)Cn1c(=O)n(-c2ccccc2)c(=O)c2c1c1cc(OC)ccc1n2C	3%	-3%	-3%	-15%	0%	.
O=C(N/N=C/c1cccc(O)c1)c1ccc(-n2cnnn2)cc1	-10%	-14%	?	-10%	.	.
O=C1CC(c2ccc(O)c(O)c2)Oc2cc(O)cc(O)c21 (stereo not drawn)	-6%	22µM*	50µM*	16µM*	?	76*
CC(C)C(NS(=O)(=O)c1ccc2c(c1)oc(=O)n2C)C(=O)N1CCN(c2cccc(Cl)c2)CC1 (stereo not drawn)	6%	-14%	15%	0%	0%	.
CCOc1ccc(NC(=O)Cn2cc(C(=O)c3ccc(CC)cc3)c(=O)c3cc4c(cc32)OCO4)cc1	1%	-8%	8%	2%	21%	.
COC(=O)/C=C/c1ccc2c(c1)S(=O)(=O)N(C1CCCC1)[C@H]2CC(=O)OC	.	.	29%	3%	.	.
CCNc1nc(NCC)n2c(SCC(=O)Nc3ccc(OC(F)F)cc3)nnc2n1	.	?	?	-12%	.	?
COc1cc(NS(=O)(=O)c2ccc(NC(=S)NC(=O)c3sc4cc(F)ccc4c3Cl)cc2)nc(OC)n1	1%	45µM*	?	1%	32%	43*
